Shown are actives, neighbours in structure and some others; about 18% of the full set was active somewhere.
VP16 counter – Gal4-VP16 reporter inhibition counter-screen | Drosophila S2 Gal4-VP16 UAS-luciferase, luminescence, 20 h | Potency, µM (titrated, usually from 53.6 µM), for inactives: at the top dose activity, negative = inhibition, hits mostly inhibitors | 310,000 compounds, 3.5% hits | AID 2546;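 further: Gal4-VP16 expression switched on by copper sulfate through the metallothionein promoter; potency means the concentration at half of the fitted maximal effect; nearly all actives have a fitted effect of over 50% in size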
RORg inh – inhibitors of mouse ROR gamma transcriptional activity | P51450 | Drosophila S2 Gal4-RORgamma UAS-luciferase reporter, 20 h | Potency, µM (top dose mostly 53.6 µM), inactives show at the highest dose activity change, negative = inhibition, most hits filed as inhibitors | 310,000 compounds, 5.4% hits | AID 2551; further: potency means the concentration at half of the fitted maximal effect; nearly all actives have a fitted effect of over 60% in size
Target sequence (P51450 whole entry, looked up, the tested form may be a part): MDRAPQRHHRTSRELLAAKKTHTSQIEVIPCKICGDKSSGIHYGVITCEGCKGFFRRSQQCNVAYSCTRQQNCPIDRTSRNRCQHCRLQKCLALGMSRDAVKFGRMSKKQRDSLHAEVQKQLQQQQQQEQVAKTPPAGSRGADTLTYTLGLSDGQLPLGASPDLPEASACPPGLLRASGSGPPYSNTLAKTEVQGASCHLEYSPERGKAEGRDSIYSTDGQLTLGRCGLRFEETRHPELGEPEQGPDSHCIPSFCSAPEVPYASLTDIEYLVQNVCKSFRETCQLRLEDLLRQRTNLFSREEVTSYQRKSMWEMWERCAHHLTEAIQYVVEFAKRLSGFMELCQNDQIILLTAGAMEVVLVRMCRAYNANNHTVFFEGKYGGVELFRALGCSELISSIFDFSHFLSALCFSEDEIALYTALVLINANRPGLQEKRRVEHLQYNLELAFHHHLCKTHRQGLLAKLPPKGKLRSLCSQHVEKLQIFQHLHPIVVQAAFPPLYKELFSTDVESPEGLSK
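A Gal4/UAS one-hybrid system in insect cells: metallothionein-promoter Gal4–ROR gamma fusion plus Photinus luciferase reporter. Copper sulfate 700 uM final, 20 hr ambient incubation, luminescent detection after 10 min with reagent.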
IL-1B inflam inh – blocks inflammasome-driven IL-1 beta release; THP-1 LPS/ATP IL-1B secretion, AlphaLISA, 16 h; active compounds read low; activity change, % at 57.5 µM; 360,000 compounds, 4.7% hits; AID 743279; in the data active means activity change below about -50%; inconclusive means mostly about -30% to -49%
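THP-1 cells pretreated 1 hr with compounds (up to 57.5 uM final), then stimulated with LPS (250 ng/mL final) plus ATP (1.25 mM final); secreted IL-1B measured by AlphaLISA after 16 hr, decreased signal indicating inhibition.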
LDHA inh – inhibitors of human lactate dehydrogenase A. P00338. purified LDHA, NADH/diaphorase-resazurin fluorescence; active compounds read low. activity change, % (values are at about 110 or 230 µM). 480,000 compounds, 0.15% hits. AID 1347041; in the data active means activity change below about -30%; inconclusive means mostly about -25% to -30%;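 further: plate controls were DMSO wells for no effect and wells without enzyme for full effect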
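LDH5 2 nM; NADH 0.06 mM, pyruvate 0.2 mM; 200 mM Tris pH 7.4, EDTA, Tween-20; 5 min RT. Detection: diaphorase 0.133 mg/mL + resazurin 37 µM, fluorescence ex540/em590 at 0 and 20 min; normalized to enzyme-free and DMSO wells.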
DT40 TDP1 CPT – DT40-hTDP1 cell growth loss with CPT | 420,000 compounds, 12% hits | Potency, µM (titrated, usually from 46.2 µM), inactives show at the highest dose activity change, negative = growth inhibition, hits mostly inhibitors | AID 686979 | chicken DT40 Tdp1-/-;hTDP1 cells + 20 nM CPT, ATP luminescence, 48 h; further: potency means the concentration at half of the fitted maximal effect; nearly all actives have a fitted effect of over 55% in size
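Chicken DT40 Tdp1-/- cells stably complemented with human TDP1 were seeded at 400 cells/well in medium containing 20 nM camptothecin, exposed to pin-transferred compounds, and grown at 37 °C for at least 48 hr. Viability was read as ATP luminescence.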
DT40 TDP1 no CPT – qHTS for Inhibitors of human tyrosyl-DNA phosphodiesterase 1 (TDP1): qHTS in cells in absence of CPT. DT40 Tdp1-/- hTDP1 cells, no CPT, ATP luminescence, 48 h. Potency, µM (doses to about 46.2 µM), for the others: at the top dose activity change, negative = growth inhibition, actives largely listed as inhibitors. 420,000 compounds, 15% hits; further: potency means the concentration at half of the fitted maximal effect; nearly all actives have a fitted effect of over 55% in size
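Stably hTDP1-transfected Tdp1-null chicken DT40 cells were treated with library compounds minus camptothecin and grown for at least 48 hr at 37 °C, after which cellular ATP was quantified by luminescence.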
* marks the source's active call; other numbers are inactive results; [ ] = dose if it differs, or a comment. Unless noted, the call rests on the fitted dose curve; in most records, active means well fitted curve in the direction sought with a large enough effect; inconclusive means small, poorly fitted or top-dose-only effect, or another doubt; inactive means no such curve, though single readings can be large; an effect the other way counts as inactive or inconclusive. Unless noted, on the % scale 0 is the no-effect control and ±100 the full control effect.

Screening COC(=O)COc1ccc(/C=N/NC(=O)CN(c2ccccc2OC)S(=O)(=O)c2ccccc2)cc1 returned VP16 counter 1%, RORg inh 1%, IL-1B inflam inh -96*, LDHA inh -1, DT40 TDP1 CPT inconclusive and DT40 TDP1 no CPT inconclusive.
`OC(COc1ccccc1)CN1CCN(C(c2ccccc2)c2ccccc2)CC1` (configuration not stated) gave VP16 counter -27%, RORg inh -41%, IL-1B inflam inh inconclusive, LDHA inh -1, DT40 TDP1 CPT inconclusive and DT40 TDP1 no CPT inconclusive.
COCCN(C(=O)CCl)C(C(=O)NC1CCCCC1)c1ccccc1C (configuration not stated) was read as VP16 counter inconclusive, RORg inh inconclusive, IL-1B inflam inh -101*, LDHA inh -14, DT40 TDP1 CPT 2.9µM* and DT40 TDP1 no CPT 2.1µM*.
For O=C(Nc1nc(-c2ccco2)cs1)c1ccccc1 the results were VP16 counter 10%, RORg inh 43%, IL-1B inflam inh -21, LDHA inh 0, DT40 TDP1 CPT 13µM* and DT40 TDP1 no CPT inconclusive.
Cc1cc(C)c(OCCN2CCCC2)c(Cl)c1 was read as VP16 counter 3%, RORg inh -24%, IL-1B inflam inh -6, LDHA inh -19, DT40 TDP1 CPT -3% and DT40 TDP1 no CPT -23%.
For Cc1ccc2[nH]cc(C(C(=O)O)N3CCN(Cc4nonc4C)CC3)c2c1 (configuration not stated) the results were LDHA inh -5.
For O=C(c1ccc(Cl)cc1)C1CCN(C(=S)Nc2ccccc2)CC1 the results were IL-1B inflam inh -11, LDHA inh -16, DT40 TDP1 CPT -17% and DT40 TDP1 no CPT 16µM*.
`CCN(CC)S(=O)(=O)c1ccc(C)c(C(=O)OCc2nc3ccccc3nc2C)c1` gave LDHA inh -5.
For O=C(NCc1coc(-c2cccs2)n1)c1ccc(F)cc1F the results were LDHA inh -10.
CCN1CCN(c2oc(-c3ccc(S(=O)(=O)N(CC)CC)cc3)nc2C#N)CC1 was read as LDHA inh 0.
`CCCn1c(CNC(=O)c2ccccc2)nc2ccccc21` gave VP16 counter -2%, RORg inh 10µM*, IL-1B inflam inh 6, LDHA inh -4, DT40 TDP1 CPT -10% and DT40 TDP1 no CPT -2%.
For COc1cnc(-c2ccccn2)nc1N(C)c1ccccc1 the results were VP16 counter inconclusive, RORg inh 7.9µM*, IL-1B inflam inh 114, LDHA inh 4, DT40 TDP1 CPT 0.52µM* and DT40 TDP1 no CPT 0.41µM*.
For CC1=C(C)CC(C(=O)Nc2ccc(C(=O)NCc3cccnc3)cc2)C(C(=O)O)C1 (configuration not stated) the results were LDHA inh 1.
Screening CCc1ccc2[nH]c(C)c(CC(=O)O)c2c1 returned LDHA inh 9.
`COc1ccccc1CNC(=O)CSCc1nc(-c2ccc(OC)c(OC)c2)oc1C` gave LDHA inh -2, DT40 TDP1 CPT inconclusive and DT40 TDP1 no CPT 18µM*.
Screening O=C(O)/C=C/C(=O)N(Cc1ccccc1)Cc1ccco1 returned VP16 counter 1%, RORg inh -1%, IL-1B inflam inh 38, LDHA inh -3, DT40 TDP1 CPT 17% and DT40 TDP1 no CPT 18%.
O=C(c1ccc2c(c1)OCCO2)C1CCN(C(=O)c2ccc(F)c(F)c2)CC1 was read as VP16 counter -19%, RORg inh inconclusive, IL-1B inflam inh -14, LDHA inh -9, DT40 TDP1 CPT inconclusive and DT40 TDP1 no CPT 16µM*.
COc1ccc(-n2c(COc3ccc(C)cc3)nnc2SCC(=O)O)cc1 was read as VP16 counter -5%, RORg inh 14%, IL-1B inflam inh 6, LDHA inh -5, DT40 TDP1 CPT -3% and DT40 TDP1 no CPT -2%.
`C/C(=N\NC(=S)NC1CCCCC1)c1ccc(O)cc1` gave VP16 counter inconclusive, RORg inh 4.5µM*, IL-1B inflam inh inconclusive, LDHA inh -7, DT40 TDP1 CPT inconclusive and DT40 TDP1 no CPT 16µM*.
For Cc1ccc(S(=O)(=O)N(Cc2ccccc2)Cc2ccco2)cc1 the results were VP16 counter inconclusive, RORg inh -3%, IL-1B inflam inh 2, LDHA inh -2, DT40 TDP1 CPT 9.2µM* and DT40 TDP1 no CPT inconclusive.
`CC(NC(=O)CCC1CCCO1)c1cccs1` (configuration not stated) gave LDHA inh 4.
For COc1ccccc1C1CC(=O)NC(C)=C1C(=O)OC(C)C (configuration not stated) the results were VP16 counter -10%, RORg inh 14%, IL-1B inflam inh 15, LDHA inh -1, DT40 TDP1 CPT inconclusive and DT40 TDP1 no CPT 13µM*.
For O=C(CCc1ccccc1)Nc1nc2c(F)cc(F)cc2s1 the results were VP16 counter inconclusive, RORg inh 3%, IL-1B inflam inh -3, LDHA inh -9, DT40 TDP1 CPT inconclusive and DT40 TDP1 no CPT 13µM*.
Screening CN(C(=O)Cn1nc(-c2ccccc2F)ccc1=O)C1CCS(=O)(=O)C1 (configuration not stated) returned LDHA inh -17.
For O=C(CCN1CCN(c2cnccn2)CC1)Nc1ccccc1Cl the results were LDHA inh 1.
`O=Cc1ccccc1C=O` gave VP16 counter -23%, RORg inh -3%[10 µM], DT40 TDP1 CPT 9.4µM* and DT40 TDP1 no CPT inconclusive.
Screening Cc1ccccc1Cn1c(=O)n(CCCC(=O)NCc2ccc3c(c2)OCO3)c(=O)c2ccccc21 returned LDHA inh -3.
`OC(COCc1ccc(Cl)cc1)CN1CCCCC1` (configuration not stated) gave VP16 counter -11%, RORg inh -14%, IL-1B inflam inh -3, LDHA inh -10, DT40 TDP1 CPT 5% and DT40 TDP1 no CPT -1%.
Screening Cc1cc(C)c(S(=O)(=O)NCC(c2ccco2)N2CCOCC2)c(C)c1 (configuration not stated) returned LDHA inh 1, DT40 TDP1 CPT inconclusive and DT40 TDP1 no CPT inconclusive.
`COc1cc(C(=O)Nc2ccc3oc(C)nc3c2)cc(OC)c1OC` gave LDHA inh 13.
`Cc1ccc(OCc2nc(-c3ccc(C(=O)N4CCN(c5ccc(Cl)cc5)CC4)cc3)oc2C)cc1` gave LDHA inh 0, DT40 TDP1 CPT inconclusive and DT40 TDP1 no CPT inconclusive.

Bioassay records as filed in PubChem.
